The campaign covered roughly 370,000 compounds. About 4,100 (1.1%) were called active.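 How the source made its calls: active means inhibition above the mean over all tested compounds plus 3 SD (cut at about 3.6% in these data); inactive means the rest.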 Only a selection was taken, and actives are over-represented in it overall.

The test can be described thus: relief of DAX-1 repression of SF-1 activity – cell-based, luminescence, SF-1 (NR5A1), full-length DAX-1, primary screen (AID 652010).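 Further: 0% = DAX-1 cells with DMSO and 100% = cells lacking DAX-1 with DMSO; higher inhibition means more luminescence from relief of DAX-1 repression.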 To be noted: HEK293T StAR-luciferase reporter, SF-1/DAX-1 repression relief; at 6.8 µM; active compounds read high. Background: Reporter assays use an easily measured gene product as a stand-in for the process of interest.
What is called inhibition is the relative decrease from the control value, in per cent. As to `CCOc1cc(C(=O)Nc2ccc(S(=O)(=O)Nc3cnc4ccccc4n3)cc2)cc(OCC)c1OCC`, the inhibition was -0.22% (inactive).
Next, `Brc1ccc(C2CC(c3ccccc3)=Nc3ccccc3N2)cc1` (centres undefined): 3.86% (active).
With `Cc1cnc(C(=O)OCC(=O)NCCCc2ccccc2)cn1` the figure was 1.25% (inactive); with `O=C(Nc1cccc(F)c1)[C@@H]1CCCN1`, -0.32% (inactive); with `COc1ccc(CCNC(=O)CSc2nc(-c3ccc(OC)c(OC)c3)ccc2C#N)cc1`, -0.18% (inactive).
Regarding `CSc1ncnc2c1ncn2CCCNCc1cccs1`, the inhibition is 0.19% (inactive).
Next, `COc1ccc(NC(=O)CSCc2ccc([N+](=O)[O-])cc2)cc1OC`: 0.2% (inactive); `CC[C@]1(O)CC2CN(CCc3c([nH]c4ccccc34)[C@@](C(=O)OC)(c3cc4c(cc3OC)N(C=O)[C@H]3[C@@](O)(C(=O)OC)[C@H](OC(C)=O)[C@]5(CC)C=CCN6CC[C@]43[C@@H]65)C2)C1` (some centres undefined): 12.9% (active).
For the molecule `Cc1cc(=O)n(C)c(=O)n1CCCNc1ccccc1`, the inhibition is 0.36% (inactive).
For `Cc1cc(C)nc(NC(=O)/C=C/c2ccc(Cl)cc2)n1`, the inhibition was 0.12% (inactive).
With `C[C@H](C(=O)N(C)c1ccccc1)[C@@H](O)c1ccc2ccccc2c1` the figure was 0.19% (inactive); with `O=C(Nc1ccccc1)N1CCN(Cc2nc3ccccc3c(=O)[nH]2)CC1`, -0.16% (inactive); with `CC(=O)C1(C(=O)Nc2nccs2)CC(c2ccccc2C(F)(F)F)=NO1` (centres undefined), -0.45% (inactive).
With `COc1ccc(N/N=C2/CCCCC2=O)cc1` the figure was 4.31% (active).
Next, `O=C(NC1CCc2ccccc21)C12CN(Cc3ccccc3)CC1C(c1cccc([N+](=O)[O-])c1)=NO2` (centres undefined): -0.99% (inactive); `O=C(c1cccc(C(F)(F)F)c1)N1CC[C@H]2[C@H](CCCN2Cc2cc(F)cc(F)c2)C1`: 0.13% (inactive); `CN(CCc1ccccc1)c1ccc([N+](=O)[O-])cn1`: -0.34% (inactive).
As for `Cc1ccccc1CS(=O)(=O)Cc1ccc(C(=O)Nc2ccc(Cl)cc2)o1`, the inhibition is -3.88% (inactive).
With `O=C(c1c[nH]c2ccccc12)N1CCC(Oc2cccnc2)CC1`, the inhibition was -0.43% (inactive).
As to `COc1cc(C(C)=O)ccc1OC(=O)CN1C(=O)c2ccccc2C1=O`, the inhibition was -0.4% (inactive).
With `COc1ccccc1N(C)S(=O)(=O)c1ccc(C(=O)NC2CCCCCC2)cc1` the figure was -0.26% (inactive); with `Cc1cc(C(=O)NN=C/C=C/c2ccco2)n[nH]1`, 0.49% (inactive); with `COc1ccc(C(C#N)=C2C=CC(=NO)c3ccccc32)cc1`, 4.3% (active).
As for `COc1ccc([C@H]2OC(=O)C[C@H]2C(=O)N2CCN(c3ccccc3F)CC2)cc1OC`, the inhibition was 0.35% (inactive).
Take `CN(C)[C@H]1CCN(c2cccc3c2S(=O)(=O)N2CC[C@H](C2)O3)C1`: the inhibition is 0.33% (inactive).
With `Nc1nonc1-n1nnc(C(=O)N/N=C/c2ccc(Cl)cc2)c1-c1ccc2c(c1)OCO2` the figure was 0.01% (inactive); with `CC(C)Cc1cc(C(=O)NCCc2ccccc2)no1`, 4.87% (active); with `CC(=O)c1nn(-c2ccc(C)cc2)cc1C(=O)c1cccc(Br)c1`, -0.24% (inactive).
As for `Cc1ccc(NC(=O)Cc2cccc(F)c2)c(S(=O)(=O)N2CCOCC2)c1`, the inhibition is -1.09% (inactive).
With `COC(=O)C[C@@H]1CC[C@@H]2[C@H](COc3ccc(NC(=O)c4cccc(F)c4)cc3C(=O)N2C)O1` the figure was 0.44% (inactive); with `CCN(C(=O)CSc1cccc[n+]1[O-])c1ccccc1`, -1.71% (inactive).
With `CC(C)(O)C#Cc1ccc(CNC[C@H]2O[C@@H](n3cnc4c(=O)[nH]c(N)nc43)[C@H](O)[C@@H]2O)s1` the figure was 5.95% (active); with `C[C@H](O)[C@@H]1CN2CCc3ccc(-c4ccc5c(c4)OCO5)cc3[C@@H]2C[C@@H]1N(C)C(=O)C1CCCCC1`, 0.38% (inactive).
`C/C(Cc1ccccc1)=N\NC(=O)CNC(=O)c1ccc2c(c1)OCCO2`: the inhibition was 0.38% (inactive).
With `CN(C)S(=O)(=O)c1ccc(C(=O)NCC2(N3CCOCC3)CCCCC2)cc1` the figure was 3.47% (inactive).
With `COc1ccc(-c2csc3nc(-c4ccccc4F)oc(=O)c23)cc1OC`, the inhibition is -0.99% (inactive).
Next, `COc1ccc(N2CCN(CCNS(=O)(=O)c3ccc(C(C)(C)C)cc3)CC2)cc1`: -0.04% (inactive).
Next, `O=c1oc(/C=C/c2ccccc2)nc2ccccc12`: 5.78% (active); `Cc1ccc(-n2c(SCC(=O)Nc3ccc(S(=O)(=O)Nc4nccs4)cc3)nnc2-c2cccnc2)cc1`: 0.65% (inactive).
For the molecule `O=C(Nc1ccc2oc(-c3ccccc3F)nc2c1)c1ccco1`, the inhibition was 4.4% (active).
Next, `O=C(NCc1ccc(F)cc1)c1cc(C2CCCCN2C(=O)c2ccccn2)on1` (centres undefined): -1.23% (inactive).
Consider `O=C(NCc1ccccc1Cl)C1CCCN1S(=O)(=O)c1ccc(F)cc1` (centres undefined), for which the inhibition is -0.27% (inactive).
Next, `C=CCN1C(=O)[C@@H](CC(=O)NCCCCc2ccccc2)[C@]2(C(=O)OCC)CCCCC/C=C/12`: -0.85% (inactive).
For the molecule `CCCCNc1cccc2c1S(=O)(=O)N[C@@H](C)CO2`, the inhibition was -0.56% (inactive).
Regarding `CCOC(=O)[C@]12CCCCC/C=C\1N(Cc1ccc(OC)cc1)C(=O)[C@H]2CC(=O)NCCCN1CCCC1=O`, the inhibition is 0.28% (inactive).
On to `Cc1csc(SCC(=O)Nc2sccc2C#N)n1`, for which the inhibition was 10.3% (active).
As to `COc1ccccc1CCC(=O)OCC(=O)N1CCN(S(=O)(=O)c2ccc(C)cc2C)CC1`, the inhibition is 4.53% (active).
Next, `COc1ccc(/C=C2\CC3(OC(C)=O)CCCN2C3)cc1` (centres undefined): 1.13% (inactive).
With `CCn1c2ccccc2c2cc(NC(=O)CSc3nnc(-c4ccccc4)n3-c3ccc(C)cc3)ccc21` the figure was -0.77% (inactive); with `CCc1ccc(Oc2coc3cc(O)ccc3c2=O)cc1`, 0.76% (inactive); with `CCOc1ccc2nc(C(=O)N3CCCC(C)C3)sc2c1` (centres undefined), 4.1% (active).
For the molecule `Clc1ccc(Cc2nnc(-c3cccs3)o2)cc1`, the inhibition is -0.54% (inactive).
Regarding `COc1ccc(C=C(C#N)C#N)c(CSc2ccccn2)c1`, the inhibition is -0.31% (inactive).
In the case of `CCc1nc2ccc(C(=O)Nc3ccc(OC)c(OC)c3)cn2c1N(C)C(=O)c1cccc(OC)c1`, the inhibition is -1.08% (inactive).
With `CC(=O)N1CCCN(C2=Nc3ccccc3Sc3ccccc32)CC1` the figure was -0.16% (inactive).
Take `Cc1ccccc1CN1CCCCC(NC(=O)Nc2ccccc2F)C1=O` (centres undefined): the inhibition is -2.67% (inactive).
Turning to `O=C(CSc1nc2sc3c(c2c(=O)n1-c1ccccc1)CCCC3)NN=Cc1ccc(OCc2ccccc2)cc1`, the inhibition was 0.1% (inactive).
With `Cc1ccc(NC(=O)c2cc(C)nn2-c2ccccc2)c(C)c1`, the inhibition is -0.54% (inactive).
Next, `CCN(CC)S(=O)(=O)c1cccc(NC(=O)c2ccc(S(=O)(=O)N3CCCC3)cc2)c1`: -3.89% (inactive).

Source of the values: PubChem BioAssay AID652010 (The Scripps Research Institute Molecular Screening Center, 2013).
